Among the test systems are SK-MEL-2 melanoma; EKVX NSCLC; SN12C renal; TK-10 renal; ACHN renal; CAKI-1 renal; A498 renal; CCRF-CEM leukemia; MOLT-4 leukemia; SR leukemia; RPMI-8226 leukemia; OVCAR-8 ovarian; OVCAR-5 ovarian; OVCAR-4 ovarian; SK-OV-3 ovarian; IGROV1 ovarian; OVCAR-3 ovarian; HS 578T breast; NCI/ADR-RES ovarian; UO-31 renal.
Experiment in all cases: NCI-60 one-dose screen, 48 h (100 = growth as untreated, 0 = no growth, -100 = all killed)
What all share (settings): 10 µM unless noted

The panel holds about 83,000 compounds, 20% with a hit somewhere; the sample as a whole holds those more often.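 Compound tested at a single concentration for 48 hours in 96-well plates; a percent growth value below 10 was scored as active.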 A number with no mark means an inactive call. The source made the active and inactive calls.

On to `Cc1ccccc1NC(=O)c1sc2nc3c(cc2c1N)C(=O)CCC3`, for which the growth in the test on SK-MEL-2 melanoma was 58.6%; in the test with EKVX NSCLC, 87.5%; with SN12C renal, 64.5%; in the test with TK-10 renal it was 81.2%; with ACHN renal it was 49.3%; in the test on CAKI-1 renal, 55.4%. Further, the growth with A498 renal was 31.3%; in the test on CCRF-CEM leukemia, 30.3%; with MOLT-4 leukemia, 67.5%; in the test on SR leukemia, 34.4%; with RPMI-8226 leukemia it was 67.2%; in the test on OVCAR-8 ovarian, 78.6%. For the same compound, the growth was 80.8% with OVCAR-5 ovarian; 67.6% with OVCAR-4 ovarian; 22.1% in the test with SK-OV-3 ovarian; 77% with IGROV1 ovarian; 4.33% (active) with OVCAR-3 ovarian; 25.8% in the test on HS 578T breast. In addition, in the test with NCI/ADR-RES ovarian, the growth is 22.6%.

For `COc1ccc2nc(-c3ccc(-c4noc(-c5ccc(Cl)cc5)n4)cc3)[nH]c2c1`, the growth in the test with SK-MEL-2 melanoma was 100%; in the test with EKVX NSCLC, 91.2%; with SN12C renal it was 77.7%; with TK-10 renal it was 120%; in the test with ACHN renal, 77.9%; in the test with CAKI-1 renal, 92.1%. Further, the growth with A498 renal was 90.7%; in the test with CCRF-CEM leukemia it was 57%; with MOLT-4 leukemia, 79%; in the test on RPMI-8226 leukemia, 101%; in the test on OVCAR-8 ovarian, 74.1%; in the test on OVCAR-5 ovarian, 92.6%. The growth in the test on OVCAR-4 ovarian was -25.9% (active); in the test with SK-OV-3 ovarian, 90.7%; in the test with IGROV1 ovarian, 78.1%; with OVCAR-3 ovarian it was 64.9%; in the test on HS 578T breast, 62.1%; in the test with NCI/ADR-RES ovarian it was 47.1%.

Regarding `CC1OC(n2c3ccccc3c3c4c(c5c6ccccc6[nH]c5c32)C(=O)N(CCN2CCOCC2)C4=O)CC(O)C1O` (stereo unspecified), the growth was 99.7% with SK-MEL-2 melanoma; 56.7% in the test on EKVX NSCLC; 19.8% in the test on SN12C renal; 58.5% in the test on TK-10 renal; 8.9% (active) with ACHN renal; 14.9% in the test on CAKI-1 renal. Besides, the growth with A498 renal is 47.5%; with CCRF-CEM leukemia, 27%; in the test with SR leukemia it was 10.7%; with RPMI-8226 leukemia, 27.8%; in the test on OVCAR-8 ovarian, 32.4%; with OVCAR-5 ovarian, 61.7%. For the same compound, the growth in the test on OVCAR-4 ovarian is 46.5%; in the test with SK-OV-3 ovarian, 6.84% (active); in the test with IGROV1 ovarian, 48.3%; with OVCAR-3 ovarian, 48.2%; in the test with HS 578T breast it was 63.6%; in the test on NCI/ADR-RES ovarian it was 26.4%.

For the compound `C=CCOC(=O)C1=C(C)NC2=C(C(=O)CC(C)(C)C2)C1c1ccc(OC)cc1` (stereo unspecified), the growth was 95% in the test with SK-MEL-2 melanoma; 101% in the test on EKVX NSCLC; 85.2% with UO-31 renal; 114% with TK-10 renal; 98.6% in the test with ACHN renal; 80.8% in the test on CAKI-1 renal. The growth in the test with A498 renal was 85.5%; in the test with CCRF-CEM leukemia it was 97.4%; in the test with MOLT-4 leukemia, 89.7%; in the test on SR leukemia, 98.8%; in the test on OVCAR-8 ovarian, 93%; with OVCAR-5 ovarian, 107%. The growth in the test with OVCAR-4 ovarian is 110%; in the test on SK-OV-3 ovarian, 82.1%; in the test with IGROV1 ovarian, 105%; in the test with OVCAR-3 ovarian, 107%; with HS 578T breast, 90.6%; in the test with NCI/ADR-RES ovarian, 103%.

Consider `S=C(S)Oc1cccc2cccnc12`, for which the growth in the test on SK-MEL-2 melanoma is 105%; in the test on EKVX NSCLC, 115%; in the test on UO-31 renal, 62.2%; in the test on TK-10 renal, 100%; with ACHN renal it was 96.2%; in the test on CAKI-1 renal it was 91.7%. Further, the growth in the test on A498 renal was 105%; in the test with CCRF-CEM leukemia, 103%; in the test on MOLT-4 leukemia, 83.6%; in the test on SR leukemia it was 87.7%; in the test on RPMI-8226 leukemia it was 106%; with OVCAR-8 ovarian, 108%. Besides, the growth is 108% with OVCAR-5 ovarian; 92.2% with OVCAR-4 ovarian; 100% with SK-OV-3 ovarian; 86.1% with IGROV1 ovarian; 120% in the test on OVCAR-3 ovarian; 96.2% with HS 578T breast. In the test on NCI/ADR-RES ovarian, the growth is 106%.

Turning to `CCN(CC)CC(=O)Nc1c(C)ccc(N)c1C`, the growth in the test with SK-MEL-2 melanoma was 99.4%; in the test on EKVX NSCLC it was 96.5%; in the test with UO-31 renal, 86.2%; in the test on TK-10 renal, 100%; in the test on ACHN renal it was 112%; with CAKI-1 renal, 102%. Further, the growth in the test on CCRF-CEM leukemia was 112%; in the test with MOLT-4 leukemia, 115%; in the test with SR leukemia it was 151%; in the test with RPMI-8226 leukemia it was 111%; with OVCAR-8 ovarian it was 105%; with OVCAR-5 ovarian it was 99.2%. The growth was 99.1% in the test on OVCAR-4 ovarian; 96.7% in the test with SK-OV-3 ovarian; 95.4% in the test on IGROV1 ovarian; 109% with OVCAR-3 ovarian; 105% with HS 578T breast; 99.2% in the test on NCI/ADR-RES ovarian.

Turning to `COc1ccc(-c2nn(C(=O)NCCN(C)C)cc2-c2ccncc2)cc1Cl`, the growth is 32.7% in the test with SK-MEL-2 melanoma; 43.4% in the test with EKVX NSCLC; 52.6% with UO-31 renal; 17.1% in the test with TK-10 renal; 47.8% in the test with ACHN renal; 51.1% in the test on CAKI-1 renal. Moreover, the growth is 34.2% in the test on A498 renal; 47.9% with CCRF-CEM leukemia; 34.3% with MOLT-4 leukemia; 20.5% in the test on SR leukemia; 20.4% with OVCAR-8 ovarian; 76.9% with OVCAR-5 ovarian. The growth in the test with OVCAR-4 ovarian is 57.6%; in the test on SK-OV-3 ovarian it was 9.29% (active); in the test on IGROV1 ovarian, 54.1%; with OVCAR-3 ovarian, 51.3%; with HS 578T breast, 66.5%; in the test on NCI/ADR-RES ovarian it was 14.5%.

Take `COc1cccc(NC(=O)OC(C)C)c1`: the growth was 136% with SK-MEL-2 melanoma; 94.7% with EKVX NSCLC; 98.6% in the test on SN12C renal; 100% in the test on TK-10 renal; 101% with ACHN renal; 86.4% in the test on CAKI-1 renal. The growth was 3.14% (active) with CCRF-CEM leukemia; 92.4% in the test with SR leukemia; 106% in the test with OVCAR-8 ovarian; 96.4% in the test with OVCAR-5 ovarian; 93.1% with OVCAR-4 ovarian; 104% in the test with SK-OV-3 ovarian. Also, the growth in the test with IGROV1 ovarian is 99.7%; in the test with OVCAR-3 ovarian it was 121%; with HS 578T breast, 99%; in the test on NCI/ADR-RES ovarian it was 98.4%.

For the compound `Cc1cc([N+](=O)[O-])c(C)cc1N`, the growth was 107% with SK-MEL-2 melanoma; 101% with EKVX NSCLC; 77.6% in the test with UO-31 renal; 102% in the test with TK-10 renal; 103% with ACHN renal; 92.8% in the test with CAKI-1 renal. For the same compound, the growth in the test with A498 renal was 87.2%; in the test on CCRF-CEM leukemia, 106%; in the test on MOLT-4 leukemia it was 101%; in the test on SR leukemia, 90.9%; with RPMI-8226 leukemia it was 96.5%; in the test with OVCAR-8 ovarian, 102%. Also, the growth in the test on OVCAR-5 ovarian is 116%; with SK-OV-3 ovarian, 111%; with IGROV1 ovarian, 96.9%; with HS 578T breast it was 107%; in the test with NCI/ADR-RES ovarian, 106%.

Source of the values: PubChem BioAssay (NCI).
